Tests used:
Test in all cases: DAPPL (digital affinity profiling via proximity ligation, sequencing); 10 mM Tris-HCl pH 7.5, 50 mM NaCl, 1 mM DTT, 4% glycerol, room temperature, 30 min; GST-TFs on glutathione beads, 16-mer random dsDNA library, 0.1% formaldehyde crosslink after washing; high values mean tight binding
FLI1 = biological target: T1, FLI1 (Homo sapiens, UniProt Q01543 1-452); settings: protein: recombinant; tags: N-terminal GST; dsDNA, one strand shown
T1 sequence: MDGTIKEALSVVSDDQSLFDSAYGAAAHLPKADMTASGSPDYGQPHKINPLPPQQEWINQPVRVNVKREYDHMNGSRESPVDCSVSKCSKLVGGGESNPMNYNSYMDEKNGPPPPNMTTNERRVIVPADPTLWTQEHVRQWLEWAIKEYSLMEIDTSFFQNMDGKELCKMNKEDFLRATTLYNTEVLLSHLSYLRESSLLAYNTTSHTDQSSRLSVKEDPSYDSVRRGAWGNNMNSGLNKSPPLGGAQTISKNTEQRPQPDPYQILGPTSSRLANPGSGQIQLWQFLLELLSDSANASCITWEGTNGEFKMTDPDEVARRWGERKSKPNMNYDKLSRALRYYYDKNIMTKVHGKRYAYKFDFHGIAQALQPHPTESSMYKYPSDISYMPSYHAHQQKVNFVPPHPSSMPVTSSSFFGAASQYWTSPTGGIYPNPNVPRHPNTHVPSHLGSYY
Summary of the method: (§1)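 Beads coated with glutathione captured GST-fused human transcription factors that had been expressed in yeast, and the factors were then given DNA barcodes and pooled with a tag-only sample. The pools were incubated with 200 nmole of a random double-stranded 16-mer DNA library in Tris/NaCl/DTT/glycerol buffer for 30 min at room temperature, washed, crosslinked with 0.1% formaldehyde and proximity-ligated with BsaI/T4 ligase at 37 °C for 1 h. PCR amplification and Illumina NextSeq500 sequencing came last. Binding signal is each hexamer's read frequency for a factor divided by its frequency for the tag-only sample.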

ELK1 = biological target: T2, ELK1 (Homo sapiens, UniProt P19419 1-428); settings: protein: recombinant; tags: N-terminal GST; dsDNA, one strand shown
T2 sequence: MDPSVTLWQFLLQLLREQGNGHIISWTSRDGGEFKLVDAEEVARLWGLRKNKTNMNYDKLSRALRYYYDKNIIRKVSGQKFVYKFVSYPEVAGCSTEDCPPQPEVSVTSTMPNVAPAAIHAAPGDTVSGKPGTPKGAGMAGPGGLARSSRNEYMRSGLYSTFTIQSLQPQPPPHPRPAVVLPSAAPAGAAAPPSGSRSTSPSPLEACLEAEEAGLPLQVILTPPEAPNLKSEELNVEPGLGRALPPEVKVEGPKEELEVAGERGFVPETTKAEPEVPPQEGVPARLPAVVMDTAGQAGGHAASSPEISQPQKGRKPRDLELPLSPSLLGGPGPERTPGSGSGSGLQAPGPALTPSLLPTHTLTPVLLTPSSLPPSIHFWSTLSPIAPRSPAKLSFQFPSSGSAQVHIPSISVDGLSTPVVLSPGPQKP
Summary of the method: as §1

GABPA = biological target: T3, GABPA (Homo sapiens, UniProt Q06546 1-454); settings: protein: recombinant; tags: N-terminal GST; dsDNA, one strand shown
T3 sequence: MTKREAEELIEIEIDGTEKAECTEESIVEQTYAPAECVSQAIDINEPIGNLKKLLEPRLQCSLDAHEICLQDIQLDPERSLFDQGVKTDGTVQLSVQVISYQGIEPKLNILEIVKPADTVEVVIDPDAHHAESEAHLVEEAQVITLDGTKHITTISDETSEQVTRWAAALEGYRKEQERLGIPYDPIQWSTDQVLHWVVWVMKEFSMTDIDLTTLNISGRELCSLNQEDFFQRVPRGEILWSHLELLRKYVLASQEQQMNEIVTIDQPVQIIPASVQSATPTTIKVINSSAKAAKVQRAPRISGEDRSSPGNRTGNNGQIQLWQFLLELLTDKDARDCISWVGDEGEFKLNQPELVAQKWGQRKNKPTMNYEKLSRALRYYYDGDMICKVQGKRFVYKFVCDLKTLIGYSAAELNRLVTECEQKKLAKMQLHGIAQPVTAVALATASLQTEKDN
Summary of the method: as §1

ERG = biological target: T4, ERG (Homo sapiens, UniProt P11308 1-479); settings: protein: recombinant; tags: N-terminal GST; dsDNA, one strand shown
T4 sequence: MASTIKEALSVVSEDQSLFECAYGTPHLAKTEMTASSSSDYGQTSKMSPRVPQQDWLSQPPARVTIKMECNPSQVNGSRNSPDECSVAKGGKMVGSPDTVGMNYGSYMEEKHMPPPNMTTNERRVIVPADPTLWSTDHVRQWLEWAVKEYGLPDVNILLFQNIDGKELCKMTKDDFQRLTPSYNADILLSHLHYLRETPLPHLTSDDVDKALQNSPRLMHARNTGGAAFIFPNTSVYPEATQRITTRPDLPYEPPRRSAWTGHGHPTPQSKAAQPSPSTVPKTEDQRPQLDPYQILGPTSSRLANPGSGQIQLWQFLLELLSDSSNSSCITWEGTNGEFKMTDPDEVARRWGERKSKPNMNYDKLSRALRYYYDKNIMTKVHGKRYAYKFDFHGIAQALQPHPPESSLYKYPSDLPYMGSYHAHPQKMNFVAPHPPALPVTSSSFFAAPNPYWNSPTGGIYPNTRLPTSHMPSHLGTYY
Summary of the method: as §1

ELF1 = ELF1 (Homo sapiens, UniProt P32519 1-619); settings: protein: recombinant; tags: N-terminal GST; dsDNA, one strand shown
Summary of the method: as §1

EHF = biological target: T5, EHF (Homo sapiens, UniProt Q9NZC4 1-300); settings: protein: recombinant; tags: N-terminal GST; dsDNA, one strand shown
T5 sequence: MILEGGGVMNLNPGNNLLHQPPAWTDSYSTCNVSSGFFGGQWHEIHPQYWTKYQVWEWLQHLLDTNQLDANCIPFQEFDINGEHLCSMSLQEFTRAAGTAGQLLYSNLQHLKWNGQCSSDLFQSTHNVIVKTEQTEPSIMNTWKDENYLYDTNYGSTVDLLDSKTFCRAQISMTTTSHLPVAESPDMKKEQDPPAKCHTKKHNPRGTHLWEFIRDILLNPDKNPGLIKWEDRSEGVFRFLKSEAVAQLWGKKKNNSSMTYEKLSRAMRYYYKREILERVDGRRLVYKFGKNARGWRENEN
Summary of the method: as §1

SPI1 = SPI1 (Homo sapiens, UniProt P17947 1-270); settings: protein: recombinant; tags: N-terminal GST; dsDNA, one strand shown
Summary of the method: as §1

SPIB = SPIB (Homo sapiens, UniProt Q01892 1-262); settings: protein: recombinant; tags: N-terminal GST; dsDNA, one strand shown
Summary of the method: as §1

ELK3 = biological target: T6, ELK3 (Homo sapiens, UniProt P41970 1-407); settings: protein: recombinant; tags: N-terminal GST; dsDNA, one strand shown
T6 sequence: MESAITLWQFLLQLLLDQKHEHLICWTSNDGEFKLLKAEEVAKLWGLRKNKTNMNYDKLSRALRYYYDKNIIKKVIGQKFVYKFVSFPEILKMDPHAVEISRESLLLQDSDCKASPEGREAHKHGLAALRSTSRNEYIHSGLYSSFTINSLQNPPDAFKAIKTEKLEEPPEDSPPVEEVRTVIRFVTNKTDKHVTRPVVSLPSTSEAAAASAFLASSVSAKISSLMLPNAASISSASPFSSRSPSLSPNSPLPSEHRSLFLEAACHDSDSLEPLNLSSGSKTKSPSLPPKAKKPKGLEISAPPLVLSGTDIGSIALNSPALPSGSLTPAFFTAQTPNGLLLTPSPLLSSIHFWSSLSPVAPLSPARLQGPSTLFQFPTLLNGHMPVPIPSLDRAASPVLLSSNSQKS
Summary of the method: as §1

FEV = biological target: T7, FEV (Homo sapiens, UniProt Q99581 1-238); settings: protein: recombinant; tags: N-terminal GST; dsDNA, one strand shown
T7 sequence: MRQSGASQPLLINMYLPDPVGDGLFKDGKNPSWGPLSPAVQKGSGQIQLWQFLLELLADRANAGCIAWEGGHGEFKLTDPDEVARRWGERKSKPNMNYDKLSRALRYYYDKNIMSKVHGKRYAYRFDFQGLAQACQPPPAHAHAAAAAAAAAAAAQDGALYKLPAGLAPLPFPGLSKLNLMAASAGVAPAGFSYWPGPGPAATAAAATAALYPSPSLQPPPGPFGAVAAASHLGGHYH
Summary of the method: as §1

ETV5 = ETV5 (Homo sapiens, UniProt P41161 1-510); settings: protein: recombinant; tags: N-terminal GST; dsDNA, one strand shown
Summary of the method: as §1

HSF1 = HSF1 (Homo sapiens, UniProt Q00613 1-529); settings: protein: recombinant; tags: N-terminal GST; chain copies: 3; dsDNA, one strand shown
Summary of the method: as §1

SPIC = biological target: T8, SPIC (Homo sapiens, UniProt Q8N5J4 1-248); settings: protein: recombinant; tags: N-terminal GST; dsDNA, one strand shown
T8 sequence: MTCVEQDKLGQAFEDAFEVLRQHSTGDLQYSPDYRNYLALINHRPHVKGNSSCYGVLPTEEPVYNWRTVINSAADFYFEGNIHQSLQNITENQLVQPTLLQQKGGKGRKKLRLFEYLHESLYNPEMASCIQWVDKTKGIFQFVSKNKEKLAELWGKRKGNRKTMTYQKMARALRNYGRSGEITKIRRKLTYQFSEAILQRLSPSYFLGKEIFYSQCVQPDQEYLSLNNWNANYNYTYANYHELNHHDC
Summary of the method: as §1

ELF4 = ELF4 (Homo sapiens, UniProt Q99607 1-663); settings: protein: recombinant; tags: N-terminal GST; dsDNA, one strand shown
Summary of the method: as §1

ELK4 = biological target: T9, ELK4 (Homo sapiens, UniProt P28324-2 1-405); settings: protein: recombinant; tags: N-terminal GST; dsDNA, one strand shown
T9 sequence: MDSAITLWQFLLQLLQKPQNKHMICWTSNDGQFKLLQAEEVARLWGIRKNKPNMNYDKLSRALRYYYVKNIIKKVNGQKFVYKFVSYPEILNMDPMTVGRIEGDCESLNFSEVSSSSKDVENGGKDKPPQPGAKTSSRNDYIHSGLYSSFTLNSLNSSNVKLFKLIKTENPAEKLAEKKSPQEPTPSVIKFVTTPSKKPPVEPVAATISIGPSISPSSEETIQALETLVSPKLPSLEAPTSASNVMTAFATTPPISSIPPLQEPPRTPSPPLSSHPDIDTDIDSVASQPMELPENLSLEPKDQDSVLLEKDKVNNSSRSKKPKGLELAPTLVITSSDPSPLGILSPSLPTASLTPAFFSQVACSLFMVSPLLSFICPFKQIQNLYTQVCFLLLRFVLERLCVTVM
Summary of the method: as §1

ETV2 = biological target: T10, ETV2 (Homo sapiens, UniProt O00321 1-342); settings: protein: recombinant; tags: N-terminal GST; dsDNA, one strand shown
T10 sequence: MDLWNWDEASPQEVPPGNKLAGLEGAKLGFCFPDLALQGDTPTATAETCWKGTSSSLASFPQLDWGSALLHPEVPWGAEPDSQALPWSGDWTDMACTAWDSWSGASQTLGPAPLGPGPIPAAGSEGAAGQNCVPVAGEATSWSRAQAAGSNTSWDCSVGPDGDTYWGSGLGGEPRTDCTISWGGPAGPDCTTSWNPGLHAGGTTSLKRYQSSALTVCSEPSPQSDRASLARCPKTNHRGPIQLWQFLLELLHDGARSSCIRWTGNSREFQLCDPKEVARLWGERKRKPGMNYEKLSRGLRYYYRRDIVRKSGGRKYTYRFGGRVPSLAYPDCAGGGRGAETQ
Summary of the method: as §1

ELF3 = biological target: T11, ELF3 (Homo sapiens, UniProt P78545 1-371); settings: protein: recombinant; tags: N-terminal GST; dsDNA, one strand shown
T11 sequence: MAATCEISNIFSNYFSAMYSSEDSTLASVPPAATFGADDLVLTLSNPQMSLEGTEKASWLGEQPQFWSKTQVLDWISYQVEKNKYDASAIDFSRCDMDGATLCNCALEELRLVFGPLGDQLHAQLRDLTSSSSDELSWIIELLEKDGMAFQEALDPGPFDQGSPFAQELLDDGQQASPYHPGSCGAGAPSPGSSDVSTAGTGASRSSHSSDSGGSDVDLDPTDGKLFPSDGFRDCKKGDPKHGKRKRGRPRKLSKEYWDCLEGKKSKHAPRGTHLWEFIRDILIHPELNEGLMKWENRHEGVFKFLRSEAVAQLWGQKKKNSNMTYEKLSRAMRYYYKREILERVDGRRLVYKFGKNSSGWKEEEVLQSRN
Summary of the method: as §1

CRX = CRX (Homo sapiens, UniProt O43186 1-299); settings: protein: recombinant; tags: N-terminal GST; dsDNA, one strand shown
Summary of the method: as §1

ETV1 = ETV1 (Homo sapiens, UniProt P50549 1-477); settings: protein: recombinant; tags: N-terminal GST; dsDNA, one strand shown
Summary of the method: as §1

Chain of ELF4 (Q99607 whole entry): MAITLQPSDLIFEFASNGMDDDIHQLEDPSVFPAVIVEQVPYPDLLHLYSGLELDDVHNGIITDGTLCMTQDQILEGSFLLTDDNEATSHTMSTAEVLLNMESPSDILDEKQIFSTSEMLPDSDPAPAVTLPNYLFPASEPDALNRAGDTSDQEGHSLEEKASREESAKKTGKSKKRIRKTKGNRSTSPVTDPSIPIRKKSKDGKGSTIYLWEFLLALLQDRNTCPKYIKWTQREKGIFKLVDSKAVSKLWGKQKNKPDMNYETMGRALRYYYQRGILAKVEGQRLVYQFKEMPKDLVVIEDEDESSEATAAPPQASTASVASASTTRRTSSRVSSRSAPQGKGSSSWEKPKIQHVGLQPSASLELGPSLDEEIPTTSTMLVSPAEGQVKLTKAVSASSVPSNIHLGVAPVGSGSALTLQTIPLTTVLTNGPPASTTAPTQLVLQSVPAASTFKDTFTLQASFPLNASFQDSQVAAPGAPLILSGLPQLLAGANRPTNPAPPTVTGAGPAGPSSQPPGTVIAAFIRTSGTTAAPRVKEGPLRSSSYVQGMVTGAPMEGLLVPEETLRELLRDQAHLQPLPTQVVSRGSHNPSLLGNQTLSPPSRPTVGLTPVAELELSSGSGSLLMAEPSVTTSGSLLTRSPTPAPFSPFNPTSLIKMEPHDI
Chain of CRX (O43186 whole entry): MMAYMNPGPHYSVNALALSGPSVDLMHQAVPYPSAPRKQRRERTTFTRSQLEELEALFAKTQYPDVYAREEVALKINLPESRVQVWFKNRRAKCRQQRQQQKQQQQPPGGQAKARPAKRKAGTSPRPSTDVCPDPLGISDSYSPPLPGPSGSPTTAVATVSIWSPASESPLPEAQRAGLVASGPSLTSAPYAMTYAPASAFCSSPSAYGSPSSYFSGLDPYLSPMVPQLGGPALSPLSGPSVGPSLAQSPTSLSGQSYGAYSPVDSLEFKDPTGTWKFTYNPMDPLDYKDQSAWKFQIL
Chain of ETV1 (P50549 whole entry): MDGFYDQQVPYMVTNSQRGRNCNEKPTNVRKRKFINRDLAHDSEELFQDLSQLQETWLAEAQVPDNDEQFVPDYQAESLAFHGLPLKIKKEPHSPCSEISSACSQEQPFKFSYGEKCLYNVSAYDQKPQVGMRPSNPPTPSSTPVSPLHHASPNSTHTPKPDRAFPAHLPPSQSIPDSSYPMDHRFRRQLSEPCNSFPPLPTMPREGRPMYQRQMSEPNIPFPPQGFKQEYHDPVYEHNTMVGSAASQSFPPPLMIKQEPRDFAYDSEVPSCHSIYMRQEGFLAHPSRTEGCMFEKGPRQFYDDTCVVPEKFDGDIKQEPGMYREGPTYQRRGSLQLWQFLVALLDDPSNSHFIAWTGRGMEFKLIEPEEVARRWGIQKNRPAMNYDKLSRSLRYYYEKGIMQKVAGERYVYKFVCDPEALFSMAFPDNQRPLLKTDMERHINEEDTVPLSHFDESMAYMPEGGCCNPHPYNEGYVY
Chain of ELF1 (P32519 whole entry): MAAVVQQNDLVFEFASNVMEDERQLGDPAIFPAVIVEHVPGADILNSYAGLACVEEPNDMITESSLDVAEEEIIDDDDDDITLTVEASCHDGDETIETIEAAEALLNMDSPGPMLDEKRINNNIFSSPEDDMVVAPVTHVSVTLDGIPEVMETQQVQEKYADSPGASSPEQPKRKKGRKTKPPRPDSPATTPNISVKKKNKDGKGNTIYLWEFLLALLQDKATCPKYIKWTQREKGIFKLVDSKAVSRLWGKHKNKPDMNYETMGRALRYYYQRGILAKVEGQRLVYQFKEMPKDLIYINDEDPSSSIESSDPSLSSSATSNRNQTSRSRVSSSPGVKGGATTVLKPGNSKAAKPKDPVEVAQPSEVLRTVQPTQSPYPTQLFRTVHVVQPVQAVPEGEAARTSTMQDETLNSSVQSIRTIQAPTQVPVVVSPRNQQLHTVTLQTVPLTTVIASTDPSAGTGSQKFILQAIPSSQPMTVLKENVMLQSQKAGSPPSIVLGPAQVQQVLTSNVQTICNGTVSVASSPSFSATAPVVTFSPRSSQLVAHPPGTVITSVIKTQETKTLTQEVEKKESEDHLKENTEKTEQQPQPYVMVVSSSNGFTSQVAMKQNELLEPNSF
Chain of ETV5 (P41161 whole entry): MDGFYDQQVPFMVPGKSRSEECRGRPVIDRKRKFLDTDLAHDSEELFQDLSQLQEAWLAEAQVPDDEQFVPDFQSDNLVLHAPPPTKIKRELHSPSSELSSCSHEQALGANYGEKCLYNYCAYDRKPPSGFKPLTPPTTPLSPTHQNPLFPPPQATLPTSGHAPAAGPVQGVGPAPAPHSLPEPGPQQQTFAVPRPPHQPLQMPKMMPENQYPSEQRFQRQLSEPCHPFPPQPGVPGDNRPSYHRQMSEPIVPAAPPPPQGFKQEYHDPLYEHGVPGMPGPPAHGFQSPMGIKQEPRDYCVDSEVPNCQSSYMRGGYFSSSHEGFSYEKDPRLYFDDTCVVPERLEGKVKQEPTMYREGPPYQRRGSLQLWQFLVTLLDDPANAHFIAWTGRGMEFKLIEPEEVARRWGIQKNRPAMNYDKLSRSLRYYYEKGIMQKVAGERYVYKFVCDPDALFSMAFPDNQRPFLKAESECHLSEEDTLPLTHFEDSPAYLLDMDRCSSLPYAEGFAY
Chain of HSF1 (Q00613 whole entry): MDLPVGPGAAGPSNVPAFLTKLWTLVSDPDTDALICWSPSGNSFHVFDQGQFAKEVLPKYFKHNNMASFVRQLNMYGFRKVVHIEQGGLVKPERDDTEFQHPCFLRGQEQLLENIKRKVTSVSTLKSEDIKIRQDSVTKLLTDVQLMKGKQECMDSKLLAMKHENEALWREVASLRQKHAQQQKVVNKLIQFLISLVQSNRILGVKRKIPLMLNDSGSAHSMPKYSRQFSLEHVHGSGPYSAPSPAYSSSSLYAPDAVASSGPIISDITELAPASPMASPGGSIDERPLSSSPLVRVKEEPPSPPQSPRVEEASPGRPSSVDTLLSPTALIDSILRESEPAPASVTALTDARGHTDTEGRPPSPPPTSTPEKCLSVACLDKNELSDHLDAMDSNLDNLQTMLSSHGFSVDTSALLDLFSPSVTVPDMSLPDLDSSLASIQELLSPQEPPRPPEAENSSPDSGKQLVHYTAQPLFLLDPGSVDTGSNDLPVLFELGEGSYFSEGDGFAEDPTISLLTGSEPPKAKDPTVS
Chain of SPIB (Q01892 whole entry): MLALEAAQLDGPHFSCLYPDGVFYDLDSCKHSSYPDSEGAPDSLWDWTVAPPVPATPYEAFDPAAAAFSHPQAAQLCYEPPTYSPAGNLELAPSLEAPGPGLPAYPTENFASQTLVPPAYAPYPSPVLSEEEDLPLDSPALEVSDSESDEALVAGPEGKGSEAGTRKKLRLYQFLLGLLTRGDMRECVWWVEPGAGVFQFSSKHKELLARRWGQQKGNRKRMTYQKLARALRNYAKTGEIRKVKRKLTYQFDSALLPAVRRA

## CGTTCT
FLI1
  binding signal: 1.37 fold enrichment (6-mer frequency, TF over GST control)
ELK1
  binding signal: 1.41 fold enrichment (6-mer frequency, TF over GST control)
GABPA
  binding signal: 1.44 fold enrichment (6-mer frequency, TF over GST control)
ERG
  binding signal: 1.55 fold enrichment (6-mer frequency, TF over GST control)
ELF1
  binding signal: 1.5 fold enrichment (6-mer frequency, TF over GST control)
EHF
  binding signal: 1.3 fold enrichment (6-mer frequency, TF over GST control)
SPI1
  binding signal: 1.39 fold enrichment (6-mer frequency, TF over GST control)
SPIB
  binding signal: 1.43 fold enrichment (6-mer frequency, TF over GST control)
ELK3
  binding signal: 1.52 fold enrichment (6-mer frequency, TF over GST control)
FEV
  binding signal: 1.45 fold enrichment (6-mer frequency, TF over GST control)
ETV5
  binding signal: 1.45 fold enrichment (6-mer frequency, TF over GST control)
HSF1
  binding signal: 2.27 fold enrichment (6-mer frequency, TF over GST control)
SPIC
  binding signal: 1.45 fold enrichment (6-mer frequency, TF over GST control)
ELF4
  binding signal: 1.47 fold enrichment (6-mer frequency, TF over GST control)
ELK4
  binding signal: 1.43 fold enrichment (6-mer frequency, TF over GST control)
ETV2
  binding signal: 1.39 fold enrichment (6-mer frequency, TF over GST control)
ELF3
  binding signal: 1.4 fold enrichment (6-mer frequency, TF over GST control)
CRX
  binding signal: 1.49 fold enrichment (6-mer frequency, TF over GST control)
ETV1
  binding signal: 1.37 fold enrichment (6-mer frequency, TF over GST control)

From publication PMC7862700, “An all-to-all approach to the identification of sequence-specific readers for epigenetic DNA modifications on cytosine”
